High-throughput results from PubChem BioAssay.
Compounds with a hit are over-represented: about 3.6% of the library has one in this group of screens.
Mtb FBA inh: Mtb FBA enzyme inhibitors, primary screen, biochemical, fluorescence, strain H37Rv; Fructose-bisphosphate aldolase (Mycobacterium tuberculosis (strain ATCC 25618 / H37Rv)), …; purified M. tuberculosis FBA, fluorescence read-out; inhibition, % at 1 µM; 2.3% of 360,000 active; AID 588726, 2011; in the data active means inhibition above about 27%
Target sequence (P9WQA3 whole entry, looked up): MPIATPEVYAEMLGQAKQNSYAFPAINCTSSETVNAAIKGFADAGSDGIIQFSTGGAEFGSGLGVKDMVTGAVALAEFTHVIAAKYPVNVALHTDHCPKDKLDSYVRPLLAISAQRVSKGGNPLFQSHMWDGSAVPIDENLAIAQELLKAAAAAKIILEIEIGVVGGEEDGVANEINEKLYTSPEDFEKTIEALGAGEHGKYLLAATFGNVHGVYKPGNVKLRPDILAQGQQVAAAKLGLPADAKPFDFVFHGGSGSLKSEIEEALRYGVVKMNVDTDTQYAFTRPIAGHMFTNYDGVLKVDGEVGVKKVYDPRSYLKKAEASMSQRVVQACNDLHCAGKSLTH
Mtb hypoxia rep: PubChem AID 1159583; 0.1% of 300,000 active; M. tuberculosis hypoxia-regulated fluorescent reporter, fluorescence; fluorescence inhibition, % (no concentration beside the values); in the data active means fluorescence inhibition mostly above about 23%, no sharp cut-off; inactive means mostly below about 17%
GDH-TPI inh: GDH-TPI coupling enzyme inhibitors, primary screen, artefact control for M. tuberculosis FBA inhibitor project, biochemical, absorbance, full deck. GDH-TPI coupled enzyme counterscreen, NADH absorbance. 1.2% of 360,000 active. AID 588335, 2011. inhibition, % at 4.8 µM; in the data active means inhibition above about 30%
Mtb bLac sens: beta-lactam sensitization of Mtb H37Rv, H37Rv. inhibition, % at 25 µM. AID 434955, 2010. M. tuberculosis H37Rv growth with meropenem, percent inhibition. 0.27% of 330,000 active; call rule not given here;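 further: growth measured after seven days incubation then overnight dye step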
DUSP3 inh: VHR1 phosphatase inhibitors, primary screen, biochemical, absorbance, uHTS; Dual specificity protein phosphatase 3 (Homo sapiens), P51452; recombinant VHR phosphatase, pNPP absorbance; inhibition, % at 13.3 µM; 0.52% of 290,000 active; AID 1654, 2009; in the data active means inhibition above about 50%
Numbers stand for hits.

What do the screens show for `O=C(/C=C/c1cccs1)Nc1cccnc1`?
Mtb FBA inh: inactive; Mtb hypoxia rep: inactive; GDH-TPI inh: 32; Mtb bLac sens: inactive; DUSP3 inh: inactive

How did O=C(Nc1cccc2ccccc12)N1CCCN(c2c(Cl)cncc2Cl)CC1 do in these assays?
Mtb FBA inh: inactive; Mtb hypoxia rep: inactive; GDH-TPI inh: inactive; DUSP3 inh: inactive

How did Cn1c(=O)c2cc(NC(=S)NC3CCCCC3)ccc2n1Cc1ccc(Cl)cc1 do in these assays?
Mtb FBA inh: inactive; GDH-TPI inh: inactive

Results for CC1(C)CC(=O)C2=C(C1)c1c(ccc3ccccc13)NC2c1ccc(C(=O)O)cc1 (configuration not stated) ?
Mtb FBA inh: active; Mtb hypoxia rep: inactive; GDH-TPI inh: inactive; Mtb bLac sens: inactive; DUSP3 inh: inactive

Results for COC(=O)C1=C(c2ccc(OC)c(OC)c2)CC2CCC1N2C(=O)NCCOc1ccccc1Cl (configuration not stated) ?
Mtb hypoxia rep: inactive

What do the screens show for `Cc1cc(C)c(C(=O)N2CCCC(Nc3ccc(C)c(C)c3)C2)o1` (configuration not stated)?
Mtb FBA inh: inactive; Mtb hypoxia rep: inactive; GDH-TPI inh: inactive; Mtb bLac sens: inactive; DUSP3 inh: 53

What do the screens show for `O=c1cc(-c2ccc3c(c2)OCO3)oc2ccccc12`?
Mtb FBA inh: inactive; Mtb hypoxia rep: inactive; GDH-TPI inh: 39; Mtb bLac sens: inactive; DUSP3 inh: inactive

How did Cc1ccc(N(CCC#N)C(=O)CCl)cc1C do in these assays?
Mtb FBA inh: inactive; Mtb hypoxia rep: 38; GDH-TPI inh: inactive; Mtb bLac sens: inactive; DUSP3 inh: inactive

How did CCOC(=O)C1C2COc3ccc(OC)cc3C2N2C(=O)CN(Cc3ccco3)C(=O)[C@@]12C (some centres not stated) do in these assays?
Mtb hypoxia rep: inactive

Results for OCCC1CN(Cc2cn[nH]c2C2CCCCC2)CCN1Cc1ccccc1 (configuration not stated) ?
Mtb FBA inh: inactive; Mtb hypoxia rep: inactive; GDH-TPI inh: inactive; Mtb bLac sens: inactive; DUSP3 inh: inactive

What do the screens show for `COc1cccc(C(=NO)C2CC2c2ccc(Cl)cc2)c1` (configuration not stated)?
Mtb hypoxia rep: inactive

How did COc1cccc(/C(O)=C2\C(=O)C(=O)N(c3ccccn3)C2c2cccc(OC)c2OC)c1 (configuration not stated) do in these assays?
Mtb FBA inh: inactive; Mtb hypoxia rep: inactive; GDH-TPI inh: 41; Mtb bLac sens: inactive; DUSP3 inh: inactive

Results for COc1cccc(C(=O)NNC(=O)c2cccnc2)c1 ?
Mtb FBA inh: inactive; Mtb hypoxia rep: inactive; GDH-TPI inh: inactive; Mtb bLac sens: inactive; DUSP3 inh: 59.7

How did COc1ccc(CN2C(=O)NC(=O)/C(=C/c3ccc([N+](=O)[O-])s3)C2=O)cc1 do in these assays?
Mtb FBA inh: inactive; GDH-TPI inh: 31; Mtb bLac sens: inactive; DUSP3 inh: inactive

How did Cc1ccc(/C=C2\C(=O)NC(=O)N(CC3CCCO3)C2=O)s1 (configuration not stated) do in these assays?
Mtb FBA inh: inactive; Mtb hypoxia rep: inactive; GDH-TPI inh: inactive; Mtb bLac sens: inactive; DUSP3 inh: inactive

Results for CCC(=O)Nc1cccc(C2=NOC3(C2)CC(C(N)=O)N(C(=O)CC(c2ccccc2)c2ccccc2)C3)c1 (configuration not stated) ?
Mtb hypoxia rep: inactive

What do the screens show for `O=C(NN=CC=NNC(=O)c1ccco1)c1ccco1`?
Mtb hypoxia rep: inactive

Results for Cc1cc(C)nc(NS(=O)(=O)c2ccc(NC(=O)c3cc(-c4ccccc4)nc4ccccc34)cc2)n1 ?
Mtb FBA inh: inactive; Mtb hypoxia rep: inactive; GDH-TPI inh: inactive; Mtb bLac sens: inactive; DUSP3 inh: inactive

How did O=C(C1=C(O)C(=O)N(CCN2CCOCC2)C1c1cccc(Br)c1)c1cc2ccccc2o1 (configuration not stated) do in these assays?
Mtb FBA inh: 134; Mtb hypoxia rep: inactive; GDH-TPI inh: inactive; Mtb bLac sens: inactive; DUSP3 inh: inactive

How did O=C(Nc1ccc(F)cc1)Nc1ccccc1F do in these assays?
Mtb FBA inh: inactive; Mtb hypoxia rep: inactive; GDH-TPI inh: inactive; Mtb bLac sens: inactive; DUSP3 inh: 56

How did CCOc1cc(C=NNC(=O)c2cccnc2)ccc1OCC(=O)N(C)C do in these assays?
Mtb hypoxia rep: inactive

What do the screens show for `COc1cccc(CN2CC(C(=O)N3CCOCC3)CCC2=O)c1` (configuration not stated)?
Mtb FBA inh: inactive; Mtb hypoxia rep: inactive; GDH-TPI inh: inactive; Mtb bLac sens: inactive; DUSP3 inh: 52.7

What do the screens show for `CCN1CCSc2ccc(C(=O)NCc3ccccc3C)cc21`?
Mtb FBA inh: 129.2; Mtb hypoxia rep: inactive; GDH-TPI inh: inactive; Mtb bLac sens: inactive; DUSP3 inh: inactive

Results for Cc1noc(C)c1COC(=O)c1ccc(-c2nc3ccccc3s2)s1 ?
Mtb FBA inh: inactive; GDH-TPI inh: inactive; Mtb bLac sens: inactive; DUSP3 inh: inactive

What do the screens show for `CCOc1ccc2nc(NC(=O)c3ccc(C)o3)sc2c1`?
Mtb FBA inh: inactive; Mtb hypoxia rep: inactive; GDH-TPI inh: 49; Mtb bLac sens: inactive

What do the screens show for `CC1CCN(S(=O)(=O)c2ccc3c(c2)N(CC(=O)NCCCN2CC(C)CC(C)C2)C(=O)CS3)CC1` (configuration not stated)?
Mtb FBA inh: inactive; Mtb hypoxia rep: inactive; GDH-TPI inh: inactive; Mtb bLac sens: inactive; DUSP3 inh: 56

How did Cc1nnc(NN=CC(C)c2ccccc2)[nH]c1=O (configuration not stated) do in these assays?
Mtb hypoxia rep: inactive

How did O=c1c2ccccc2nc(/C=C/c2ccc(Br)cc2)n1CCCO do in these assays?
Mtb FBA inh: inactive; Mtb hypoxia rep: inactive; GDH-TPI inh: inactive; Mtb bLac sens: inactive; DUSP3 inh: inactive

How did Cc1cccc(NC(=O)CCC(=O)NN=Cc2ccncc2)c1 do in these assays?
Mtb hypoxia rep: inactive
